Experimental data published in PubChem BioAssay (Tox21).
Records with an inconclusive call do not appear. The source made the active and inactive calls. Unless noted, the call rests on the fitted dose curve; in most records, active means well fitted curve in the direction sought with a large enough effect in the repeat runs; inconclusive means weak or mixed curves; inactive means flat fitted curve, though single readings scatter.

Experiments:
[1] = qHTS assay to test for compound auto fluorescence at 535 nm (green) in HEK293 cells (AID 720680)
[2] = qHTS assay to test for compound auto fluorescence at 460 nm (blue) in HEK293 cell free culture (AID 720681)
How it was run: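 Test compounds were pinned into cell-free culture medium (DMEM with 10% FBS) and fluorescence was read directly at Ex/Em 405/460 nm. Signals were expressed as fluorescence equivalents of triamterene, with DMSO vehicle as control.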

[3] = qHTS assay to test for compound auto fluorescence at 535 nm (green) in HEK293 cell free culture (AID 720682)
How it was run: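 Green-label autofluorescence (485 nm excitation, 535 nm emission) measured on compound added to cell-free culture medium (DMEM, 10% FBS). Output is expressed relative to fluorescein.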

[4] = qHTS assay to test for compound auto fluorescence at 590 nm (red) in HEK293 cell free culture (AID 720683)
How it was run: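 Tox21 10K library compounds were pinned into cell-free DMEM with 10% FBS and fluorescence was read at excitation 540 nm. Activity is expressed as Rose Bengal sodium equivalency.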

[5] = qHTS assay to test for compound auto fluorescence at 590 nm (red) in HepG2 cell free culture (AID 720684)
How it was run: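 Measured in medium alone (MEM containing 10% FBS) following pintool addition of compound; emission at 590 nm with 540 nm excitation, referenced to Rose Bengal sodium.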

[6] = qHTS assay to test for compound auto fluorescence at 460 nm (blue) in HepG2 cell free culture (AID 720685)
How it was run: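 Compound (23 nL) or DMSO pinned into cell-free MEM with 10% FBS; blue fluorescence read at 405/460 nm excitation/emission, expressed as auto-fluorescence equivalency to triamterene.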

[7] = qHTS assay to test for compound auto fluorescence at 535 nm (green) in HepG2 cell free culture (AID 720686)
[8] = qHTS assay to test for compound auto fluorescence at 460 nm (blue) in HepG2 cells (AID 720687)
How it was run: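 Cells (2,000/well in MEM with 10% FBS) attached overnight at 37 C, then were exposed to compound or DMSO for 1 hr at 37 C, 5% CO2. Fluorescence read at Ex/Em 405/460 nm, expressed as triamterene-equivalent signal.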

[9] = target: Glucocorticoid receptor (Homo sapiens) (UniProt P04150); test: qHTS assay to identify small molecule agonists of the glucocorticoid receptor (GR) signaling pathway (AID 720691; active means well fitted activation curve with a large enough effect in the signal ratio in the repeat runs, not every such curve was filed as active; the % refers to the signal ratio)
How it was run: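 Agonist mode in a HeLa line carrying a GRE-controlled beta-lactamase reporter. Compounds act for 18 h at 37 C before a 2 h room-temperature FRET substrate step and fluorescence reading.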

[10] = target: Glucocorticoid receptor (Homo sapiens) (UniProt P04150); test: qHTS assay to identify small molecule antagonists of the glucocorticoid receptor (GR) signaling pathway (AID 720692; active means well fitted inhibition curve with a large enough effect in the signal ratio in the repeat runs, not every such curve was filed as active; the % refers to the signal ratio; further: potency means the concentration at half of the fitted maximal effect)
How it was run: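 Cells plated, rested 4 h at 37 C/5% CO2; compounds in DMSO pin-transferred; dexamethasone added to 5 nM final; 18 h at 37 C; B/G FRET substrate added, 2 h room temperature; fluorescence measured.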

Measured: Potency

Chain of Glucocorticoid receptor (Homo sapiens) (P04150 whole entry, looked up): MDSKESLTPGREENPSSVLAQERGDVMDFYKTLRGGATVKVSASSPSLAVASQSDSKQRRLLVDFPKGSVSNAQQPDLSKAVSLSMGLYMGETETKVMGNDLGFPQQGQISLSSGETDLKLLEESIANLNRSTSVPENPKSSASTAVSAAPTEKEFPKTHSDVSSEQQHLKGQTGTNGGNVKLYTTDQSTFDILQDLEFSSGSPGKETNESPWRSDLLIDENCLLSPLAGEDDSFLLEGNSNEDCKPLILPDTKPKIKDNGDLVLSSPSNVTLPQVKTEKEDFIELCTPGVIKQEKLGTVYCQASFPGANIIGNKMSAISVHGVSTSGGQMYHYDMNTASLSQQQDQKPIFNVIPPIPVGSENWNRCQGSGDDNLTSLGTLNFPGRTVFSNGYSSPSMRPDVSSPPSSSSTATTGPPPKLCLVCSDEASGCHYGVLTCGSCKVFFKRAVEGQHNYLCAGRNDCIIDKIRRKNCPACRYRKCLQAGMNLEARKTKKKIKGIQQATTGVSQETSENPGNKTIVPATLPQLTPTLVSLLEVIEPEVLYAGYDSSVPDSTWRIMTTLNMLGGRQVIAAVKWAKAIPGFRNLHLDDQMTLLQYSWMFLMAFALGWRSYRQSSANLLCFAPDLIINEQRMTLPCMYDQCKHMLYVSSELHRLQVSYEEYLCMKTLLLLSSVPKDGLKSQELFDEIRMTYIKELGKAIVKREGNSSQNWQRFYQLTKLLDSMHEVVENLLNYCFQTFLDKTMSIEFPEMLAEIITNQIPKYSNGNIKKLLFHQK

c1ccc(C2CC2)c(OCC2=NCCN2)c1
inactive: all assays above

COc1cc(CC(C)N)cc2c1OCO2 (stereo unspecified)
not listed: [8]
inactive: all other assays above

O=C(NC(=O)c1c(F)cccc1F)Nc1ccc(OC(F)(F)C(F)OC(F)(F)F)c(Cl)c1 (stereo unspecified)
not listed: [9]
inactive: all other assays above

CCOP(=O)(OCC)O/C(=C/Cl)c1ccc(Cl)cc1Cl
active: [10] 49 µM
inactive: all other assays above

O=[N+]([O-])c1cc(C(F)(F)F)cc([N+](=O)[O-])c1Cl
not listed: [8] | [10]
inactive: all other assays above

C=C(C#N)CCC#N
inactive: all assays above

BrCCCCBr
inactive: all assays above

CCCCCCCCCCOC(=O)c1ccccc1C(=O)OCCCCCCCCCC
not listed: [8] | [10]
inactive: all other assays above

CCC(Br)(CC)C(=O)NC(N)=O
not listed: [5] | [9] | [10]
inactive: all other assays above
